Whole data set: some 8,300 sequences, median “log2 fold change of degron read counts, EGFP-low vs EGFP+ sorted cells (limma voom), compound-induced degradation” near -1.1, cut for the highest 2% near 3.2. Shown is part of a subset that was picked to be rich in the highest values.
Target: T1, CRBN, Q96SW2
T1 chain: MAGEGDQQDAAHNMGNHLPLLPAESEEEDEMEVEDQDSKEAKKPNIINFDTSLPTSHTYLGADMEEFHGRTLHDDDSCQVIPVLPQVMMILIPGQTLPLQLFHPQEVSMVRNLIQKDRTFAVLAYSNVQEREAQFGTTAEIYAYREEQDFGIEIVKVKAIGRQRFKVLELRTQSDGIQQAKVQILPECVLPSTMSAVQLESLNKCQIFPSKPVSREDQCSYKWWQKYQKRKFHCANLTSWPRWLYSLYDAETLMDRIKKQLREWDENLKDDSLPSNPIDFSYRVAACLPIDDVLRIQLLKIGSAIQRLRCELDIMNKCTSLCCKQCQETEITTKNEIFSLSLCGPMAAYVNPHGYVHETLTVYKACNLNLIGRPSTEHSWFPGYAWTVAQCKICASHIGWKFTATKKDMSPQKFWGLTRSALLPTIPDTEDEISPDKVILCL
Experiment: log2 fold change of degron read counts, EGFP-low vs EGFP+ sorted cells (limma voom), compound-induced degradation; higher = more compound-induced degradation of the degron-EGFP fusion; degrons are variants of IKZF1/3 zinc finger 2; compound dose not given here
Settings: Jurkat, 18 h

[1] = compound: compound 19 (5-tert-butyl-thalidomide)
[2] = compound: compound 22 (5-morpholino-thalidomide)
[3] = compound: compound 33 (diphenyl IMiD analogue)
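Further: pooled lentiviral library of zinc finger degron-EGFP fusions in mCherry-positive Jurkat cells, FACS-sorted after compound exposure, with degron abundance counted by next-generation sequencing.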

Sequence | log2 fold change of degron read counts [1] | log2 fold change of degron read counts [2] | log2 fold change of degron read counts [3] | log2 fold change of degron read counts (compound: thalidomide)
LDCNQCGFQCTQKGNLLRHIKL [46L_47D_49N_50Q_52G_53F_54Q_55C_67L_, Q9UKT9] | -2.46 | -2.61 | -2.96 | -1.93
FICPVCGATFTQKGNLLRHIKL [46F_47I_49P_50V_52G_53A_54T_55F_67L_, Q9UKT9] | -1.38 | 1.38 | 1.48 | 1.83
FKCEICGHHFTQKGNLLRHIKL [46F_47K_49E_50I_52G_53H_54H_55F_67L_, Q9UKT9] | -3.82 | -3.97 | -3.56 | -3.72
FNCNQCGRPFTQKGNLLRHIKL [46F_47N_49N_50Q_52G_53R_54P_55F_67L_, Q9UKT9] | -1.93 | -2 | -2.66 | -2.05
FVCPQCGAMFTQKGNLLRHIKL [46F_47V_49P_50Q_52G_53A_54M_55F_67L_, Q9UKT9] | -2.14 | -0.591 | 0.3 | -0.862
FECPQCGAFFTQKGNLLRHIKL [46F_47E_49P_50Q_52G_53A_54F_55F_67L_, Q9UKT9] | -2.8 | -3.69 | -1.82 | -1.91
FECDQCGAAFTQKGNLLRHIKL [46F_47E_49D_50Q_52G_53A_54A_55F_67L_, Q9UKT9] | -1.3 | -3.38 | -1.76 | -1.6
FTCEQCGACFTQKGNLLRHIKL [46F_47T_49E_50Q_52G_53A_54C_55F_67L_, Q9UKT9] | -1.75 | -1.02 | 0.816 | 0.182
FWCPQCGAVFTQKGNLLRHIKL [46F_47W_49P_50Q_52G_53A_54V_55F_67L_, Q9UKT9] | -0.18 | 1.02 | 0.693 | -0.596
FYCEICGAMFTQKGNLLRHIKL [46F_47Y_49E_50I_52G_53A_54M_55F_67L_, Q9UKT9] | 3.62 | 3.42 | 2.55 | 0.91
FTCEICGAMFTQKGNLLRHIKL [46F_47T_49E_50I_52G_53A_54M_55F_67L_, Q9UKT9] | 0.136 | 0.966 | 1.62 | 1.82
FICEICGAMFTQKGNLLRHIKL [46F_47I_49E_50I_52G_53A_54M_55F_67L_, Q9UKT9] | -0.357 | 1.35 | 2.3 | 2.13
FACPQCGAAFTQKGNLLRHIKL [46F_47A_49P_50Q_52G_53A_54A_55F_67L_, Q9UKT9] | 1.65 | -0.791 | 0.0272 | -1.04
FACEVCGAGFTQKGNLLRHIKL [46F_47A_49E_50V_52G_53A_54G_55F_67L_, Q9UKT9] | 3.4 | 1.13 | -0.271 | 0.383
FHCEVCGAGFTQKGNLLRHIKL [46F_47H_49E_50V_52G_53A_54G_55F_67L_, Q9UKT9] | 3.18 | 1.07 | 2.01 | -0.276
FDCEVCGAGFTQKGNLLRHIKL [46F_47D_49E_50V_52G_53A_54G_55F_67L_, Q9UKT9] | 1.18 | -1.45 | -1.35 | -0.721
FGCEVCGAGFTQKGNLLRHIKL [46F_47G_49E_50V_52G_53A_54G_55F_67L_, Q9UKT9] | 1.93 | -0.105 | 0.538 | -0.636
FECEVCGAGFTQKGNLLRHIKL [46F_47E_49E_50V_52G_53A_54G_55F_67L_, Q9UKT9] | 1.72 | -1.52 | 0.852 | 1.21
FYCEVCGAGFTQKGNLLRHIKL [46F_47Y_49E_50V_52G_53A_54G_55F_67L_, Q9UKT9] | 3.31 | 3.22 | 2.6 | 0.445
FQCEVCGAGFTQKGNLLRHIKL [46F_47Q_49E_50V_52G_53A_54G_55F_67L_, Q9UKT9] | 2.45 | 1.65 | 1.38 | 3.21
FICEVCGAGFTQKGNLLRHIKL [46F_47I_49E_50V_52G_53A_54G_55F_67L_, Q9UKT9] | -0.137 | 2.66 | 2.12 | 2.56
FLCEVCGAGFTQKGNLLRHIKL [46F_47L_49E_50V_52G_53A_54G_55F_67L_, Q9UKT9] | 2.28 | -0.0355 | 1.42 | 1.08
FCCEVCGAGFTQKGNLLRHIKL [46F_47C_49E_50V_52G_53A_54G_55F_67L_, Q9UKT9] | 3.35 | 1.74 | 1.47 | 1.17
FRCEVCGAGFTQKGNLLRHIKL [46F_47R_49E_50V_52G_53A_54G_55F_67L_, Q9UKT9] | 2.66 | 2.02 | 2.33 | 1.57
FFCEVCGAGFTQKGNLLRHIKL [46F_47F_49E_50V_52G_53A_54G_55F_67L_, Q9UKT9] | 3.65 | 2.72 | 1.51 | 0.512

Reference: the supplement of paper PMC12645437, “Orthogonal IMiD-Degron Pairs Induce Selective Protein Degradation in Cells” (ACS Chemical Biology, 2025)
